Experimental findings from PubChem BioAssay AID1347417 (National Center for Advancing Translational Sciences (NCATS), 2020) are described below.

Molecules are shown by their SMILES. Out of some 120,000 compounds screened, about 5,300 (4.4%) were called active. Roughly 22% stayed inconclusive and do not appear here. The entries come from a sample that favours actives as a whole. Where a call stands in place of a potency, no number is given. Unmarked numbers belong to inactive results. The call rests on the fitted dose curve; in most records, active means well fitted inhibition curve with a large enough effect; inconclusive means small, poorly fitted or top-dose-only effect; inactive means no such curve, though single readings can be large or run the other way.
Potency means the concentration at half of the fitted maximal effect.

A short description of this test: qHTS Primary assay for Inhibitors of Plasmodium falciparum Dd2 growth in vitro. Further: nearly all actives have a fitted effect of over 65% in size. As to conditions: P. falciparum Dd2 growth, SYBR Green, 72 h; series mostly up to 28.9 µM. An outline of the steps:
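Readout: SYBR Green fluorescence, 485 nm excitation, 535 nm emission, after ~16 h lysis at 37C. Before that, Dd2-infected red cells (2.5% hematocrit) grew 72 h with compound, 29 uM top final concentration.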
For orientation: In qHTS, concentration-response curves come from the screen itself.
For `O=C(Cn1nc2c(cc1=O)CCCC2)NC1CCN(C(=O)c2cc3ccccc3[nH]2)CC1`, the Potency entry is “inactive”.

For the compound `C[C@@H]1CN(C(=O)c2ccsc2)C[C@H]1c1nc(-c2ccncc2)no1`, the Potency result was “inactive”.

Take `O=C1NCc2ccccc2CC12CCCN(CC1CCCCC1)C2` (configuration not stated): the Potency entry is “inactive”.

As for `COc1ccc(CN2CCC3(Cc4ccccc4CNC3=O)C2)cc1OC` (configuration not stated), the Potency entry is “inactive”.

As for `O=C1NCc2ccccc2CC12CCCN(Cc1ccc(F)cc1O)C2` (configuration not stated), the Potency is 4.47 µM (active).

As for `CCOc1ccccc1NC(=O)C1=C(C)Nc2ncnn2C1c1ccc(NC(C)=O)cc1` (configuration not stated), the Potency result is “inactive”.

Turning to `CCOc1ccc(C2C(C(=O)Nc3ccc(Cl)cc3)=C(C)Nc3nc(C(F)(F)F)nn32)cc1` (configuration not stated), the Potency is 2.82 µM (active).

Take `CCOc1cc(C2C(C(=O)Nc3ccc(OC)cc3)=C(C)Nc3nc(SC)nn32)ccc1O` (configuration not stated): the Potency result is “inactive”.

As for `COc1ccc(-c2nc(-c3ccccc3)nc3c2CN(C(=O)c2ccc(C)cc2)CC3)cc1`, the Potency is 11.2 µM (active).

Consider `COCCn1cc(CN2CCN(c3ccccc3F)CC2)ccc1=O`, for which the Potency result is “inactive”.

As for `CCOC(=O)c1[nH]ncc1C1CC(=O)Nc2c1cnn2Cc1cccnc1` (configuration not stated), the Potency entry is “inactive”.

`c1ccc2c(c1)CNC1(CCN(Cc3cccc4ccccc34)CC1)CO2`: the Potency was 2 µM (active).

For `CC(C)c1nc(C2Cc3ccccc3N2S(=O)(=O)c2cn(C)cn2)no1` (configuration not stated), the Potency entry was “inactive”.

For the compound `CC(C)c1nc(-c2ccc(OC3CCN(C(=O)CCc4nc5ccccc5[nH]4)C3)cc2)no1` (configuration not stated), the Potency is 1.26 µM (active).

Consider `Cc1cccc(C)c1NC(=O)Cn1ccn2nc(-c3ccccc3)c(CO)c2c1=O`, for which the Potency result was “inactive”.

`O=C(C1CCCC1)N1CCCC(c2noc(COc3ccccc3)n2)C1` (configuration not stated): the Potency was 8.91 µM (active).

As to `Cc1nn(Cc2ccccc2)c(C)c1[C@@H]1C=C[C@@H](NC(=O)NC2CCCCC2)C1`, the Potency entry is “inactive”.

For `CCCN(CCC)CCCNC(=O)Cn1ncc2c3ccccc3n(Cc3ccccc3)c2c1=O`, the Potency is 5.01 µM (active).

`Cc1cc(=O)[nH]c(NCCNC(=O)c2cc(-c3cccn3C)n[nH]2)n1`: the Potency result was “inactive”.

Take `COc1ccc(OC)c(-c2noc(N3CCN(c4cc(Cl)ccc4C)CC3)n2)c1`: the Potency was 8.91 µM (active).

In the case of `CCN(CCCNC(=O)Cn1ncc2c3ccccc3n(C)c2c1=O)Cc1ccccc1`, the Potency entry was “inactive”.

On to `Cc1ccc(NC(=O)c2cnc(-c3ccccc3)nc2-c2ccncc2)cc1C`, for which the Potency entry was “inactive”.

In the case of `COCCn1ncc(N2CCC(C(=O)NCc3ccc(C)o3)C2)cc1=O` (configuration not stated), the Potency result is “inactive”.

Turning to `COc1ccc(C(=O)Nc2cccc(-c3nnc4n3CCCC4)c2)cc1`, the Potency is 10 µM (active).

With `CSc1ccccc1NC(=O)CCS(=O)(=O)c1nc(-c2cccs2)cc(C(F)(F)F)n1`, the Potency entry was “inactive”.

In the case of `COc1ccc(C(=O)NC2CCN(c3cc(-c4cccs4)[nH]n3)C2)cc1F` (configuration not stated), the Potency result was “inactive”.

With `CC(C)c1nnsc1CN1CCn2nc(CCC(=O)N3CCCC3)cc2C1`, the Potency result was “inactive”.

For `Cc1cc(Nc2cccc(C(F)(F)F)c2)nc2ccc(NC(=O)c3ccc(=O)[nH]c3)cc12`, the Potency was 3.98 µM (active).

Regarding `COc1ccc(-c2nc(Cn3c(=O)cc(C)c4c(C)nn(-c5ccccc5)c43)c(C)o2)cc1OC`, the Potency entry is “inactive”.

Take `Cc1nc(C(=O)N2CC[C@H](NC(=O)c3snnc3C)C[C@H]2C(=O)N[C@H](CC(C)C)C(N)=O)cs1`: the Potency entry was “inactive”.

Regarding `Cc1nn(C)c(C)c1S(=O)(=O)N1CCC(c2noc(-c3ccccc3)n2)C1` (configuration not stated), the activity, negative = inhibition was 8.68% [at 5.79 µM].

With `Cc1ccc(NC(=O)N2CC3CC(C2)[C@H]2CCCC(=O)N2C3)cc1F` (some centres not stated), the Potency result is “inactive”.

For the compound `CCC(CC)C(=O)N[C@@H](Cn1cc(-c2ccccc2F)c(=O)[nH]c1=O)C(=O)O`, the Potency result was “inactive”.

For `Cc1ccc(N(CC(=O)NCC(C)c2ccccc2)S(=O)(=O)N(C)C)cc1` (configuration not stated), the Potency entry is “inactive”.

`O=C(CC1CC1)N1C[C@H]2OC(=O)N(CCc3cccc(Cl)c3)[C@H]2C1`: the Potency result is “inactive”.

On to `COc1ccc(Cl)cc1C(=O)N1CCN(c2cc(C(F)(F)F)nc(C)n2)CC1`, for which the Potency result was “inactive”.

For the compound `COc1ccccc1Nc1cc(C(=O)NCCCN(C)C2CCCCC2)c2ccccc2n1`, the Potency is 10 µM (active).

With `CC1CCC(NC(=O)CN2C(=O)NC3(CCS(=O)(=O)CC3)C2=O)CC1` (configuration not stated), the Potency entry was “inactive”.

For the compound `Cc1ccc(C(=O)N2CCC(CCC(=O)NC3CCCCC3)CC2)cc1`, the Potency entry was “inactive”.

Take `C[S+](=O)([O-])N1CC2(Cc3ccccc31)CN(C(=O)C1CC1)C2`: the Potency entry was “inactive”.

As for `Cc1cnc(C(=O)N(C)C2CCc3nnc(C)n3CC2)cn1` (configuration not stated), the Potency result is “inactive”.

Turning to `O=C1CO[C@H]2CN(C3CCOCC3)C[C@H]2N1c1ccccc1`, the Potency entry was “inactive”.

Take `COc1ccccc1-c1cc(C(F)(F)F)nc(S(=O)(=O)CCCC(=O)Nc2cc(C)ccc2O)n1`: the Potency entry was “inactive”.

In the case of `CCOC(=O)c1c(NC(=O)/C=C/c2ccc(OC)cc2)sc2c1CCC(C)C2` (configuration not stated), the Potency entry is “inactive”.

Take `COc1ccccc1C(=O)N1CCCN(CCc2ccccc2)c2ccccc21`: the Potency was 11.2 µM (active).

For `Cc1ccsc1CN1CCCCCNC(=O)[C@@H]2CCC[C@@H]21`, the Potency result was “inactive”.

For `COc1ccc(-c2cc([C@H]3CN4CC[C@H]3C[C@@H]4CNC(=O)c3ccccc3)n(C)n2)cc1OC`, the Potency was 11.2 µM (active).

On to `CCC(CC)C(=O)N[C@H]1C[C@@H](Cc2cc(COc3ccccc3)on2)C1(C)C`, for which the Potency entry was “inactive”.

With `CCn1c(CN2CCC(C)CC2)nc2cc(NC(=O)c3ccccc3[N+](=O)[O-])ccc21`, the Potency is 11.2 µM (active).

In the case of `COc1ccc(-c2cc(N3CCCC(NC(=O)c4cc(F)ccc4Cl)C3)n[nH]2)cc1` (configuration not stated), the Potency was 8.91 µM (active).

`COC1C(=O)N(c2cccc(F)c2)C12CCN(C(=O)NCc1ccc(C)cc1)CC2` (configuration not stated): the Potency result was “inactive”.

As for `Cc1ccccc1NC(=O)N1CCC(CCNC(=O)c2ccoc2)CC1`, the Potency result is “inactive”.

Consider `COC(=O)c1ccc(NC(=O)N2[C@H]3CC[C@@H]2c2cnc(-c4ccc(F)cc4)nc2C3)cc1`, for which the Potency was 7.08 µM (active).

On to `O=C(CCC1CCCN(S(=O)(=O)c2ccc(F)cc2)C1)NC1CCS(=O)(=O)C1` (configuration not stated), for which the Potency entry is “inactive”.

Take `CN1CCCCCCN(C(=O)C2CCOCC2)[C@H]2CCC[C@H]2C1=O`: the Potency result is “inactive”.

Take `CN1c2cc(C(=O)Nc3ccccc3)ccc2C(=O)N2CCCCCC21` (configuration not stated): the Potency result was “inactive”.

Regarding `CC(C)N1C(=O)CO[C@H]2CCN(CCCc3ccccc3)CC[C@@H]21`, the Potency result was “inactive”.

On to `Cc1cccc(CN2CCc3ncc(C(=O)NCc4ccccc4)n3CC2)n1`, for which the activity, negative = inhibition is 9.88% [at 44.1 µM].

As for `COCCNC(=O)c1ccc2c(c1)N=C(C)c1cc(C)ccc1S2`, the Potency result was “inactive”.

As for `Cc1cc(CN(C)C(=O)C2C3C(=O)N(Cc4ccc(C)c(C)c4)C[C@@]34C=C[C@@H]2O4)no1` (some centres not stated), the Potency result is “inactive”.

For `O=C(NC1CC(=O)N(CCc2cccc(Cl)c2)C1)c1ccsc1` (configuration not stated), the Potency entry was “inactive”.

Consider `CCOC(=O)c1c(NC(=O)c2ccc(S(=O)(=O)N3CCCC(C)C3)cc2)sc2c1CCN(C(C)C)C2` (configuration not stated), for which the Potency was 7.94 µM (active).

For the compound `Fc1ccc(OCc2nc(C3CCNCC3)no2)cc1`, the Potency result is “inactive”.

On to `COc1cccc(OCc2nnc(C(=O)N3CCC[C@@H]3c3cccc(F)c3)n2-c2ccccc2)c1`, for which the Potency result was “inactive”.

In the case of `O=C(N[C@@H]1C[C@H](Cn2cc(CN3CCS(=O)(=O)CC3)nn2)[C@@H](O)[C@H]1O)c1cnccn1`, the Potency result is “inactive”.

As to `CNC(=O)[C@@H]1CN(C(=O)c2ccco2)C[C@H]1COC`, the Potency entry is “inactive”.

For the compound `O=C(NCC1(COc2cccnc2)C[C@@H](O)[C@@H](O)C1)C1CCCC1` (some centres not stated), the Potency entry is “inactive”.

As to `CC(C)C(=O)N1CCOc2ccc(CN3CCc4ccccc4C3)cc2C1`, the Potency entry is “inactive”.

With `Cc1ccc(S(=O)(=O)N2CCCC(CCC(=O)NC3CCCCC3)C2)cc1` (configuration not stated), the Potency is 12.6 µM (active).

Consider `N#Cc1cccc(NC(=O)NC[C@H]2C[C@@H]3CCN2C[C@@H]3CN2CCN(c3ncccn3)CC2)c1`, for which the Potency result was “inactive”.

Regarding `C=CCNC(=O)C1N(C(C)C)C(=O)C12CCCCC2` (configuration not stated), the Potency result is “inactive”.

On to `COc1cc2nc(SCC(=O)Nc3ccccc3F)n3nc(-c4ccccc4)nc3c2cc1OC`, for which the Potency entry was “inactive”.

`O=C(CCS(=O)(=O)c1cc(Br)cc2c1N(C(=O)C1CC1)CC2)Nc1ccc(C(F)(F)F)cc1`: the Potency was 1.12 µM (active).

Regarding `O=C1NCCOCCN(C(=O)Nc2ccccc2)[C@@H]2CCCC[C@H]12`, the Potency entry was “inactive”.

`N#CCCN1CCN(C(=O)c2cn3ccnc(-c4ccccc4)c3n2)CC1`: the Potency entry is “inactive”.

Regarding `COc1ccc(CN2C(=O)CO[C@H]3CN(Cc4cccnc4)C[C@H]32)cc1`, the Potency result is “inactive”.

`Cc1ccc(CN2C[C@H]3CN(C(=O)c4ccc5c(c4)OCO5)CCN3C2=O)cc1`: the Potency result is “inactive”.

`CC1=Nc2cc(C(=O)NCc3ccc(C)cc3)ccc2Sc2ccc(Cl)cc21`: the Potency result is “inactive”.

With `COc1cccc(CCC(=O)N2CCCC2c2nc(C3CCOCC3)no2)c1` (configuration not stated), the Potency result is “inactive”.

For `CC(C)Cc1ccc(S(=O)(=O)N2CCCC2c2nncn2Cc2ccncc2)cc1` (configuration not stated), the Potency entry was “inactive”.

On to `CCn1c(=O)c2ccnn2c2ccc(C(=O)NC3CCCCC3)cc21`, for which the Potency entry was “inactive”.

Turning to `O=C(NCc1ccccc1)[C@H]1CN2CCC1C[C@@H]2Cn1cc(-c2ccc(F)cc2)nn1` (some centres not stated), the Potency entry was “inactive”.

With `COC[C@@H]1CN(C(=O)COc2cccc(C)c2)C[C@H]1c1nc(C)no1`, the Potency result is “inactive”.

With `CCCn1c2ccccc2c2cnn(CC(=O)NCCCOC(C)C)c(=O)c21`, the Potency result was “inactive”.

As to `Cc1ccccc1CNC(=O)c1ccc(NC(=O)N2CCCCc3ccccc32)cc1`, the Potency entry is “inactive”.

As to `O=C(NC1CCCc2c1[nH]c1ccc(F)cc21)c1n[nH]c2c1CCCC2` (configuration not stated), the Potency entry is “inactive”.

For the compound `Cc1ccc(C(=O)N2CC[C@H](CO)[C@H](NC(=O)C3CC3)C2)cn1`, the Potency result is “inactive”.

For the compound `O=C(Cn1nc2c(cc1=O)CCCCC2)Nc1nc(-c2ccncc2)cs1`, the Potency entry was “inactive”.

In the case of `CCC(C)NC(=O)Cc1csc2nc(C)c(-c3cc(C)n(-c4ccc(C(C)C)cc4)n3)c(=O)n12` (configuration not stated), the Potency result is “inactive”.

With `N#Cc1ccc(C(=O)Nc2ccc3n(c2=O)C[C@H]2C[C@@H]3CN(C(=O)NC3CCCCC3)C2)cc1`, the Potency entry was “inactive”.

Consider `Clc1ccc(-c2nnc3n2CCN(Cc2cccc4ccccc24)C3)cc1`, for which the Potency result is “inactive”.

Turning to `Cc1ccc(Cc2ccccc2C(=O)N2C[C@@H](CN(C)CCO)[C@@H](CO)C2)cc1`, the Potency result was “inactive”.
